For 15 compounds, Potency and outcome results are on record in PubChem BioAssay (Tox21).

Test [1] is described as follows: A CellTox Green Cytotoxicity Assay to monitor cytotoxicity in HEK293 cells - 32 hour (AID 1224881). Further: nearly all actives have a fitted effect of over 40% in size. Summed up: (§1)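 Dead-cell fluorescence measured kinetically: asymmetric cyanine dye, HEK293, 600 cells/well, 5 h settle, 23 nL cpd/DMSO, 37 C, reads 0–40 h every 8 h.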
Test [2] is described as follows: A CellTox Green Cytotoxicity Assay to monitor cytotoxicity in HepG2 cells - 0 hour (AID 1224882). Further: nearly all actives have a fitted effect of over 35% in size. The method, boiled down: (§2)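 First, HepG2 cells (600/well) mixed with reagent were plated; second, after 5 h at 37 C they received compounds via pintool; third, fluorescence was measured at 0 h through 40 h at 8 h intervals.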
The nature of test [3]: A CellTox Green Cytotoxicity Assay to monitor cytotoxicity in HepG2 cells - 32 hour (AID 1224883). Further: nearly all actives have a fitted effect of over 50% in size. Further: potency means the concentration at half of the fitted maximal effect. The method, boiled down: as §2
Test [4] can be described thus: A CellTox Green Cytotoxicity Assay to monitor cytotoxicity in HEK293 cells - 8 hour (AID 1224884). Further: nearly all actives have a fitted effect of over 35% in size. The method, boiled down:
as §1

Test [5] can be described thus: qHTS RealTime-Glo MT Cell Viability Assay in HepG2 cells - 16 hour (AID 1224885). Further: nearly all actives have a fitted effect of over 50% in size. Summed up:
(§3)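 Viability was tracked continuously by NanoLuc luminescence from prosubstrate reduced by living HepG2 cells, at successive time points over 40 h of compound exposure. Cells with reagent were preincubated 5 h at 37 °C before compound addition.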
On the technique in general: qHTS replaces the single test concentration by a dilution series.

A short description of test [6]: qHTS RealTime-Glo MT Cell Viability Assay in HEK293 cells - 24 hour (AID 1224886). Further: nearly all actives have a fitted effect of over 50% in size. Further: potency means the concentration at half of the fitted maximal effect. The method, boiled down: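 Viability tracked continuously by luminescence as live cells reduce a prosubstrate for NanoLuc; HEK293 cells preincubated 5 h, compound-treated at 37 C, and read at 0, 8, 16, 24, 32 and 40 h.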
A short description of test [7]: qHTS RealTime-Glo MT Cell Viability Assay in HEK293 cells - 8 hour (AID 1224887). Further: nearly all actives have a fitted effect of over 50% in size. Further: potency means the concentration at half of the fitted maximal effect. Summed up:
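600 HEK293 cells per well, dispensed already mixed with RealTime-Glo MT reagents. Compound dosing came 5 h later. The same wells were read for luminescence at 0, 8, 16, 24, 32 and 40 h of exposure at 37 C.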

Test [8] in a line: A CellTox Green Cytotoxicity Assay to monitor cytotoxicity in HEK293 cells - 16 hour (AID 1224888). Further: nearly all actives have a fitted effect of over 35% in size. The method, boiled down: as §1
The nature of test [9]: qHTS RealTime-Glo MT Cell Viability Assay in HepG2 cells - 0 hour (AID 1224889). Further: nearly all actives have a fitted effect of over 50% in size. Summed up:
as §3

Test [10] in a line: qHTS assay to identify small molecule antagonists of the androgen receptor (AR) signaling pathway using the MDA cell line in the presence of 0.5 nM R1881 - cell viability counter screen (AID 1259242). Further: nearly all actives have a fitted effect of over 45% in size. Further: potency means the concentration at half of the fitted maximal effect. The method, boiled down:
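qHTS format. MDA-kb2 (MMTV-luc, AR/GR responsive) + cpd + 0.5 nM R1881 final, 16 hr 37C/0% CO2 → CellTiter-Fluor 30 min → fluorescence intensity.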

For test [11], the target named is Estrogen receptor (Homo sapiens) (UniProt P03372). Kind of test: qHTS assay to identify small molecule antagonists of the estrogen receptor alpha (ER-alpha) signaling pathway using the BG1 cell line in the presence of 0.1 nM 17-beta-estradiol (AID 1259244). Further: nearly all actives have a fitted effect of over 50% in size. Further: potency means the concentration at half of the fitted maximal effect. Summed up:
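Reporter is a stably transfected luciferase under four estrogen responsive elements in VM7Luc4E2 cells expressing native full-length ER-alpha; inhibition of 0.1 nM (final) 17beta-estradiol-driven signal over 22 h is read by luminescence.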

Test [12] in a line: qHTS assay to identify small molecule phospholipidosis (PLD) inducers (AID 1259344; active means well fitted curve in the direction sought with a large enough effect; an effect the other way counts as inactive or inconclusive). The method, boiled down:
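Read-out is LipidTOX Red fluorescence (ex 595/em 615) imaged in HepG2 cells after 24 h compound exposure at 37 C, with Hoechst nuclear counterstain (ex 352/em 461) allowing per-cell normalisation.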

Test [13] is described as follows: qHTS assay to identify small molecule HDAC inhibitors (AID 1259364).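 Further: wild-type HCT-116 cells with endogenous class I/II HDAC activity; top concentration of the series differs between compounds; nearly all actives have a fitted effect of over 45% in size.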 The method, boiled down: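 Quantitative high-throughput format: overnight-seeded HCT-116 cells got compounds for 2 hr at 37C; HDAC-Glo I/II reagent added, 30 min RT, luminescence measured.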
The nature of test [14]: qHTS assay to identify small molecule HDAC inhibitors - cell viability counter screen (AID 1259365). The method, boiled down: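 Luminescence from CellTiter-Glo, developed 30min at room temperature, reports viability of wild-type HCT-116 cells treated 2hr with compounds at 37 C and 5% CO2 after overnight plating.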
Test [15] can be described thus: qHTS assay to identify small molecule antagonists of the sonic hedgehog signaling (Shh) pathway - cell viability counter screen (AID 1259367). Further: nearly all actives have a fitted effect of over 55% in size. The method, boiled down: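 Fluorescence read-out (CellTiter-Fluor, 1 hr at 37C) taken after 23 hr compound treatment of 3T3 Gli1-Luc cells stimulated with conditioned medium. Cells were seeded at 2,000 per well and pre-incubated 4 hr.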

The nature of test [16]: qHTS assay to identify small molecule agonists of the sonic hedgehog signaling (Shh) pathway (AID 1259368; calls by dose curve;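 further: NIH/3T3-derived 3T3Gli1-Luc cells carrying a stable Gli1-driven firefly luciferase reporter; series mostly up to about 92 µM; nearly all actives have a fitted effect of over 15% in size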). Summed up:
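Quantitative high-throughput format using a Gli1-driven firefly luciferase reporter line derived from NIH/3T3 cells. After a 24 hr compound treatment at 37 C and 5% CO2, luminescence reported Gli1 response element activity.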

Test [17] can be described thus: qHTS assay to identify small molecule antagonists of the estrogen receptor alpha (ER-alpha) signaling pathway using the BG1 cell line in the presence of 0.1 nM 17-beta-estradiol - cell viability counter screen (AID 1259241). Further: nearly all actives have a fitted effect of over 40% in size. Summed up: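 VM7Luc4E2, 4,000 cells/well, phenol red-free medium + 10% charcoal-stripped FBS; 24 hr plating; cpd + 0.1 nM E2 final, 22 hr 37C/5% CO2; CellTiter-Fluor 30 min, fluorescence.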

Test [18] is described as follows: qHTS assay to identify small molecule agonists of the sonic hedgehog signaling (Shh) pathway - cell viability counter screen (AID 1259366). Further: nearly all actives have a fitted effect of over 50% in size. The method, boiled down: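 Cytotoxicity counter screen run in the same wells as the Shh reporter assay. NIH/3T3 cells carrying a Gli1 response element–driven luciferase were treated with DMSO-dissolved compounds for 24hr, and live-cell protease activity was measured with CellTiter-Fluor.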

A short description of test [19]: A CellTox Green Cytotoxicity Assay to monitor cytotoxicity in HepG2 cells - 8 hour (AID 1224890). Further: nearly all actives have a fitted effect of over 45% in size. Summed up: as §2

Unmarked numbers belong to inactive results. Results filed as inconclusive are left out. Calls of active or inactive are those of the source. Unless noted, the call rests on the fitted dose curve; in most records, active means well fitted curve in the direction sought with a large enough effect in the repeat runs; inconclusive means weak or mixed curves; inactive means no such curve, though single readings can be large; an effect the other way counts as inactive or inconclusive.

Chain of Estrogen receptor (Homo sapiens) (P03372 whole entry, looked up): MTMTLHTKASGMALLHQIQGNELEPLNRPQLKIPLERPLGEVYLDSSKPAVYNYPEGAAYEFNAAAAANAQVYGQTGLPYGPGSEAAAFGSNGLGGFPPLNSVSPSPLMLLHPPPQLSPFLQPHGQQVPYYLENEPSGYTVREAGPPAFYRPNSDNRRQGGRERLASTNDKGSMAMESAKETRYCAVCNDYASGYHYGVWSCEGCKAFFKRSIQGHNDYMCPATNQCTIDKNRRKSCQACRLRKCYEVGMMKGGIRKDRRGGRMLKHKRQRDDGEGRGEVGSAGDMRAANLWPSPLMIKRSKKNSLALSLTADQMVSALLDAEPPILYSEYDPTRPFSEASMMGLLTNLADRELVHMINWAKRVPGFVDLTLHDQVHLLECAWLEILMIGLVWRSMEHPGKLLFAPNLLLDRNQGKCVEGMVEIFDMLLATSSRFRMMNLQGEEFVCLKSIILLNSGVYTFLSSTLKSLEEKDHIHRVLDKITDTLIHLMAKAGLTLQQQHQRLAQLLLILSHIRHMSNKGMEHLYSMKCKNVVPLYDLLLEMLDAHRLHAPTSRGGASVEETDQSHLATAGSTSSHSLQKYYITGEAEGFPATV

For `Cc1nc2ccccc2n1Cc1ccc(Cl)cc1`, the Potency entry in test [1], in test [2], in [3], in [4], in test [5] and in test [8] was “inactive” throughout. The Potency entry in test [9], in test [12], in [13] and in [15] was “inactive” throughout. Besides, the Potency in [6] is 1.9 µM (active); in [7], 8.49 µM (active); in [10], 5.96 µM (active); in test [11], 2.11 µM (active). Moreover, the result in test [14] and in [16] was inactive.

Regarding `CCCCCCc1ccc(N)cc1`, the Potency entry in [1], in test [2], in test [4], in test [5], in test [6] and in test [9] was “inactive” in each case. The Potency entry in test [17], in test [10], in test [11], in [13], in test [18] and in test [15] was “inactive” throughout. In addition, the Potency in test [3] was 49 µM (active). For the same compound, the compound was classed as inactive in test [14] and in test [16].

Consider `CC(=O)N(O)CCCCCNC(=O)CCC(=O)N(O)CCCCCNC(=O)CCC(=O)N(O)CCCCCN`, for which the Potency entry in test [1], in test [2], in test [3], in test [4], in [5] and in test [7] was “inactive” each time. The Potency result in test [8], in test [9], in test [19], in test [17], in test [10] and in test [11] was “inactive” in each case. In addition, the Potency result in test [12], in [13] and in test [18] was “inactive” in each case. For the same compound, the outcome in [14] and in test [16] was inactive.

In the case of `CC/C(=C\C(=N/O)C(N)=O)C(C)[N+](=O)[O-]` (stereo unspecified), the Potency result in test [1], in [2], in test [3], in [4], in test [5] and in test [7] was “inactive” each time. Moreover, the Potency entry in test [8], in [9], in test [19], in [17], in test [10] and in [11] was “inactive” each time. Moreover, the Potency result in test [13], in test [18] and in [15] was “inactive” in each case. For the same compound, the call in test [14] and in test [16] was inactive.

In the case of `CN1CCC(OC(c2ccccc2)c2ccccc2)CC1`, the Potency entry in [1], in test [2], in test [3], in test [4], in [6] and in test [7] was “inactive” in each case. For the same compound, the Potency result in test [8], in test [9], in [19], in [17], in test [10] and in [11] was “inactive” each time. The Potency entry in test [12], in test [13], in test [18] and in test [15] was “inactive” each time. For the same compound, the result in test [14] and in test [16] was inactive.

`O=C1Nc2cc(Cl)ccc2Oc2ccccc21`: the Potency entry in test [1], in test [2], in [3], in test [4], in [6] and in [7] was “inactive” throughout. In addition, the Potency entry in [8], in test [9], in [19], in test [17], in test [10] and in test [18] was “inactive” in each case. Also, in [15], the Potency result was “inactive”. In addition, the outcome in test [16] was inactive.

Take `Cn1c(N)nc2nc[nH]c2c1=O`: the Potency entry in test [1], in test [2], in test [3], in [4], in test [5] and in [7] was “inactive” in each case. Moreover, the Potency result in [8], in test [9], in test [19], in [17], in test [10] and in [18] was “inactive” in each case. The Potency entry in test [15] is “inactive”. Also, the call in test [14] and in test [16] was inactive.

On to `CN1CCC(=C2c3ccccc3C=Cc3ccccc32)CC1`, for which the Potency entry in test [1], in test [2], in test [4], in test [5], in [6] and in test [19] was “inactive” in each case. The Potency result in test [17], in test [10], in test [12], in test [13] and in test [18] was “inactive” each time. Besides, in [3], the Potency was 26.8 µM (active). Also, the call in [14] and in test [16] was inactive.

Regarding `COc1ccc(OC)c(OC)c1`, the Potency entry in test [1], in test [2], in test [3], in [4], in test [6] and in test [7] was “inactive” each time. Also, the Potency entry in [8], in test [9], in [19], in [17], in test [10] and in test [11] was “inactive” throughout. Further, the Potency entry in test [13], in test [18] and in test [15] was “inactive” in each case. In addition, the outcome in test [16] was inactive.

In the case of `COCCO`, the Potency entry in [1], in test [2], in test [3], in test [4], in test [5] and in test [6] was “inactive” each time. The Potency entry in test [7], in test [8], in test [9], in [17], in [10] and in test [11] was “inactive” in each case. The Potency entry in [18] and in test [15] was “inactive” in each case. The outcome in test [14] and in test [16] was inactive.

Turning to `O=C(O)C1CCC(C(=O)O)CC1` (stereo unspecified), the Potency result in test [1], in test [2], in test [3], in test [4], in test [5] and in test [6] was “inactive” throughout. Moreover, the Potency entry in test [8], in test [9], in test [19], in [17], in test [10] and in [11] was “inactive” in each case. For the same compound, the Potency result in test [13], in test [18] and in test [15] was “inactive” in each case. Besides, the outcome in test [14] and in test [16] was inactive.

In the case of `CC(C)c1cccc(C(C)C)c1NC(=O)NS(=O)(=O)c1cc(C(C)(C)O)co1`, the Potency entry in test [1], in test [2], in test [3], in test [4], in [5] and in test [6] was “inactive” in each case. The Potency entry in test [9], in [19], in test [17], in test [10], in [18] and in test [15] was “inactive” in each case. The compound was classed as inactive in test [14] and in test [16].

On to `O=C(O)Cc1cc(I)c(Oc2ccc(O)c(I)c2)c(I)c1`, for which the Potency entry in test [1], in [2], in test [3], in test [4], in test [5] and in test [6] was “inactive” each time. Further, the Potency entry in test [7], in [8], in [19], in [17], in [10] and in test [12] was “inactive” throughout. Moreover, the Potency entry in test [13] and in [18] was “inactive” each time. The outcome in [14] and in test [16] was inactive.

`COC(=O)CSc1cc(N=c2sc(=O)n3n2CCCC3)c(F)cc1Cl`: the Potency entry in [1], in test [2], in [3], in [4], in [5] and in [6] was “inactive” in each case. The Potency entry in [7], in [9], in test [17], in test [10], in test [13] and in test [18] was “inactive” each time. In addition, the Potency entry in test [15] was “inactive”. In addition, the compound was classed as inactive in test [14] and in [16].

Take `Cn1c(NCCN(CCO)CCCc2ccc([N+](=O)[O-])cc2)cc(=O)n(C)c1=O`: the Potency result in test [1], in test [2], in [3], in test [4], in [6] and in test [7] was “inactive” each time. The Potency entry in test [8], in test [9], in [17], in test [10], in test [12] and in test [13] was “inactive” throughout. The Potency entry in test [18] and in [15] was “inactive” each time. For the same compound, the compound was called inactive in test [14] and in test [16].
